# ELG1 genotox: qHTS screen for small molecules that induce genotoxicity in human embryonic kidney (HEK293T) cells expressing luciferase-tagged ELG1 | HEK293T ELG1-luciferase reporter, luminescence, 16 h | Potency, µM (highest dose often 46 µM), for the others: at the highest dose activity change, positive = activation, most hits filed as activators | 330,000 tested, 1.3% active; further: % of control where 0% means no effect; nearly all actives have a fitted effect of over 60% in size
#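 Genotoxic stress is detected as increased luminescence from luciferase-tagged ELG1 in HEK293T cells, measured with ONE-Glo after a 16 hr treatment at 37 °C.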
# SMN2 splice enh: qHTS Assay for Enhancers of SMN2 Splice Variant Expression; 210,000 tested, 2.8% active; HEK293 SMN2-luciferase splicing reporter, luminescence, 30-36 h; Potency, µM (highest dose often 46.1 µM), without a hit: top-dose activity change, positive = activation, actives largely listed as activators; AID 1458, 2008; further: % of control where 0% means no effect; nearly all actives have a fitted effect of over 55% in size
#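 qHTS luciferase splicing reporter: luminescence rises when SMN2 exon 7 is included in transfected HEK293 cells. Compound exposure lasted 30-36 h at 37C, with 4.5 mM final sodium butyrate as control, followed by a ONE-Glo read.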
# FLuc modulator: qHTS profiling assay for firefly luciferase inhibitor/activator using purifed enzyme and Km concentrations of substrates (counterscreen for miR-21 project) | Luciferin 4-monooxygenase (Photinus pyralis), P08659 | purified FLuc, Km substrates, luminescence inhibition | Potency, µM (highest dose often 57.5 µM), without a hit: at the top dose activity change, negative = inhibition, most hits filed as inhibitors | 360,000 tested, 6.9% active | AID 588342, 2011;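 further: plate controls were vehicle for no effect and reference inhibitor for full effect; nearly all actives have a fitted effect of over 55% in size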
# Target sequence (P08659 whole entry, looked up): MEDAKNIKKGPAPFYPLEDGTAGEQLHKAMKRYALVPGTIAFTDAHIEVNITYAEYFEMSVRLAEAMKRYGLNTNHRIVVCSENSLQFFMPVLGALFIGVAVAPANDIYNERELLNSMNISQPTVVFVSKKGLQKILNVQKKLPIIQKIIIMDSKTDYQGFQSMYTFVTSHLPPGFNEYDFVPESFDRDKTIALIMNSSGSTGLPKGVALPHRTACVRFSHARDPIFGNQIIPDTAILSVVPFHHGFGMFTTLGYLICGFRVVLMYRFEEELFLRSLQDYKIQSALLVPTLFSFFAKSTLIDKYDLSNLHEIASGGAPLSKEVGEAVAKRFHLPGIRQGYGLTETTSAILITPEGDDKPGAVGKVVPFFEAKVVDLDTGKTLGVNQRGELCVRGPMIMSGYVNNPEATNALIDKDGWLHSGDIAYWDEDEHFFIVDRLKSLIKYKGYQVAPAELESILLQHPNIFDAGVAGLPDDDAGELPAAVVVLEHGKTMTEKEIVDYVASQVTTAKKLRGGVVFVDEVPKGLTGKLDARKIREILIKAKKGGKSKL
#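 Purified P. pyralis luciferase (10nM final) with 10uM D-luciferin and 10uM ATP (Km levels) in 50mM Tris acetate pH 7.5, 10mM Mg acetate, 0.01% Tween-20, 0.05% BSA; qHTS 6-point titration, ~60 µM downward; luminescence read.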
# Rab9 prom act: qHTS Assay for Rab9 Promoter Activators | Huh7 Rab9 promoter-luciferase reporter, luminescence, 24 h | Potency, µM (doses to about 9.22 µM), for the others: top-dose activation, negative = inhibition, usual class: activators | 320,000 tested, 2.8% active | AID 485297, 2010; further: % of control where 0% means no effect; nearly all actives have a fitted effect of over 60% in size
#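 Using Huh7 cells stably transfected with Rab9 promoter–luciferase, compounds were incubated 24 h at 37 °C, 5% CO2; luciferase luminescence was read 10 min after reagent addition.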
# NPC1 promoter act: qHTS Assay for NPC1 Promoter Activators; Potency, µM (top dose mostly 9.22 µM), inactives show at the highest dose activation, hits mostly activators; Huh7 NPC1 promoter luciferase reporter, 24 h; 320,000 tested, 2.4% active; AID 485313, 2010; further: % of control where 0% means no effect; nearly all actives have a fitted effect of over 60% in size
#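 Luminescence from an NPC1 promoter-driven luciferase reporter in stably transfected Huh7 cells was measured after 24 h compound treatment at 37 °C, followed by 10 min ambient incubation with luciferase detection reagent.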
# KinaseGlo FLuc: Counterscreen for Luciferase (Kinase-Glo TM) Inhibition | Potency, µM (titrated, usually from 38.3 µM), inactives show at the top dose activity change, negative = inhibition, usual class: inhibitors | Kinase-Glo luciferase, ATP luminescence, 8 min | AID 1379, 2008 | 200,000 tested, 0.28% active; further: on the % scale 0 is the no-effect control and ±100 the full control effect; nearly all actives have a fitted effect of over 60% in size
#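 Luminescence was the read-out, taken after 8-minute incubation at ambient temperature. Luciferase turned over luciferin with 10 uM ATP in imidazole pH 7.2 buffer containing KCl, MgCl2, Tween 20 and BSA.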
# Numbers without * were called inactive; ? = inconclusive; · = not tested or not shown; [ ] = dose if it differs, or a comment. Sampled rows, rich in hits. Any-hit rate of the full collection: about 7.5%. The call rests on the fitted dose curve; in most records, active means well fitted curve in the direction sought with a large enough effect; inconclusive means small, poorly fitted or top-dose-only effect, or another doubt; inactive means no such curve, though single readings can be large; an effect the other way counts as inactive or inconclusive. Potency means the concentration at half of the fitted maximal effect.
SMILES,ELG1 genotox,SMN2 splice enh,FLuc modulator,Rab9 prom act,NPC1 promoter act,KinaseGlo FLuc
Cc1ccc(-c2nc3ccccc3c(=O)n2NC(=S)N(C)C)cc1,1.4%,8.0%,-0.8%,-4.2%,0.4%,0.5%
CCOC(=O)Nc1ccc2c(c1)ncn2C1CCCCC1,11.6%,22.3%,-1.5%[2.3 µM],21.5%,2.7%,-4.8%
Cc1cccc(CNC(=O)CN2C(=O)CSc3c2c(C)nn3-c2ccccc2)c1,·,·,1.8%,·,·,·
COc1cc(OC)cc(C(=O)Nc2cccc(-c3cn4ccsc4n3)c2)c1,·,·,6.01µM*,·,·,·
Cc1c(Cl)cccc1NC(=O)c1cc(C2CC2)on1,?,9.0%,19µM*,3.55µM*,?,-0.8%
Clc1ccc(CSc2ncnc3c2ncn3[C@@H]2CCCCO2)cc1,·,-10.4%[9.22 µM],·,·,·,-7.2%[7.66 µM]
O=C(/C=C/c1ccco1)Nc1nc(-c2ccc(F)c(F)c2)cs1,-10.2%,·,?,2.4%,3.9%,·
Clc1ccc(-c2cn3c(n2)-c2ccccc2C3)cc1Cl,?,1µM*,0.849µM*,2.51µM*,3.55µM*,?
O=C(Nc1ccc(Cl)cn1)c1cccc(S(=O)(=O)N2CCCCC2)c1,-6.9%,·,0.0%,-0.2%,-0.6%,·
COc1ccc(Nc2cc(Nc3cccc(OC)c3)ncn2)cc1,?,·,2.69µM*,?,?,·
COC(=O)N/N=C/c1cccc(OC(=O)c2ccc3c(c2)OCO3)c1,-1.3%,·,16.9µM*,-0.4%,-2.4%,·
CC(C)n1cnnc1SCC(=O)Nc1ccc(N2CCCCC2)cc1,?,·,6.01µM*,1.9%,-2.7%,·
COc1ccc(OCc2cc(C(=O)N(C)Cc3nnc(C)o3)no2)c(Cl)c1,?,·,8.49µM*,3.55µM*,3.16µM*,·
Cc1ccc(Sc2c(C)nn(C(=O)COc3ccccc3Br)c2C)cc1,·,-18.0%,-4.8%,·,·,·
C=CCn1c(=O)c(CCC(=O)Nc2ccc(N3CCOCC3)cc2)nc2cc(C(F)(F)F)ccc21,2.0%,·,0.9%,-13.7%,1.7%,·
CC(=O)Oc1ccc(/C=N/NC(=O)c2ccc(N(C)S(=O)(=O)c3ccccc3)cc2)cc1,-5.0%,·,15.1µM*,-2.3%,-3.3%,·
COc1ccc(C(=O)Nc2cccc(N(C)S(C)(=O)=O)c2)cc1OC,16.4µM*,12.6µM*,16.9µM*,?,?,-11.0%
O=C(O)c1cc(N=Cc2ccccc2O)cc(C(=O)O)c1,·,-6.6%[9.22 µM],·,·,·,-6.6%[7.66 µM]
CCCOC(=O)c1ccc(NC(=O)COC)cc1,?,0.5%,?,6.4%,2.3%,17.8%
O=C(O)COc1ccc(/C=N/NC(=O)/C(=C/C=C/c2ccccc2)NC(=O)c2ccccc2)cc1,-2.7%,·,21.3µM*,-0.1%,0.5%,·
O=C(CCN1C(=O)C2CCCCC2C1=O)Nc1cc(F)ccc1F (stereo not drawn),1.3%,·,1.2%,-3.1%,-2.5%,·
O=C(NCC1CCCO1)c1cccc2ccccc12 (stereo not drawn),-4.3%,·,1.3%,-3.6%,1.1%,·
CCN(CC)c1ccc(C2Nc3cccc4cccc(c34)N2)cc1,2.7%,·,10.7µM*,22.9%,29.1%,·
CC(=Nc1ccccc1O)c1sc2ccccc2c1O,?,·,9.53µM*,?,5.7%,·
CC(C)(C)C1CCc2c(sc(NC(=O)C3c4ccccc4Oc4ccccc43)c2C(N)=O)C1 (stereo not drawn),·,6.2%,-1.7%,·,·,·
SMILES,ELG1 genotox,SMN2 splice enh,FLuc modulator,Rab9 prom act,NPC1 promoter act,KinaseGlo FLuc
O=C(COc1ccc(Cl)cc1)Nc1cccc(S(=O)(=O)NCc2ccco2)c1,-1.3%,·,16.9µM*,1.0%,-1.7%,·
CC(=O)NC(c1cc(F)c2cccnc2c1O)C(C)C (stereo not drawn),·,·,1.3%,-26.7%,-1.8%,·
O=C(/C=C/c1cn(-c2ccccc2)nc1-c1cccnc1)c1ccco1,-13.9%,-37.0%,9.53µM*,-7.9%,-5.3%,0.5%
O=C(N/N=C/c1cc2c(cc1Br)OCO2)c1c[nH]c2ccccc12,7.8%,11.2µM*,9.53µM*,2.51µM*,2.51µM*,-0.7%
Cc1ccc(-c2cc(C(F)(F)F)n3ncc(-c4ccc(Cl)cc4)c3n2)cc1,·,-9.1%,0.5%,·,·,·
O=C(/C=C/c1ccc2c(c1)OCO2)c1ccccn1,?,·,0.338µM*,3.55µM*,2.24µM*,·
O=C(Nc1nnc(-c2cccs2)o1)c1cccc(Oc2ccccc2)c1,-9.4%,0.9%,-16.0%,7.0%,2.7%,-1.3%
O=C(Nc1ccc2c(c1)OCO2)c1ccc(COc2ccc3c(c2)CCC3)o1,?,11.2µM*,19µM*,3.98µM*,?,-6.4%
CCn1cc(C=C2C(=O)c3ccccc3C2=O)c2ccccc21,?,9.7%,6.01µM*,-2.1%,1.3%,-4.3%
CC(C)c1ccc(C(O)Cc2nc3ccccc3n2C)cc1 (stereo not drawn),?,·,9.53µM*,3.98µM*,?,·
COc1ccc(C(=O)NNC(=S)NC(=O)c2cc(-c3ccccc3)nc3ccccc23)cc1,-4.9%,-14.1%,12µM*,2.7%,-1.5%,-2.3%
CCn1nc(C)c(CNC(=O)c2cc(COc3ccc(F)cc3Cl)on2)c1C,2.7%,·,?,-32.6%,-20.7%,·
CCc1nn(C(C)C(=O)NCc2cccc(Cl)c2)c(=O)c2cc3occc3n12 (stereo not drawn),1.9%,·,3.4%,-1.6%,2.0%,·
S=c1[nH]nc(-c2ccco2)n1/N=C/C(Cl)=C/c1ccccc1,?,·,?,1.58µM*,3.55µM*,·
COC(=O)c1ccc2c(=O)n(CCCCCC(=O)NCc3ccc(Cl)cc3)c(=O)[nH]c2c1,·,·,-5.8%,·,·,·
Cc1cc(NC(=O)c2ccc3c(c2)OCCO3)ccc1NC(=O)c1cc2ccccc2o1,-13.5%,-32.2%,2.69µM*,17.2%,14.9%,2.8%
c1ccc(Sc2ncnc3ccccc23)cc1,-12.6%,·,19µM*,-0.6%,0.4%,·
O=C(N/N=C/c1ccc(Cl)cc1)c1cc2c(s1)-c1ccccc1CC2,-0.2%,18.5%,-1.8%,-9.7%,-17.0%,4.0%
O=C(Nc1ccc(NC(=O)C23CC4CC(CC(C4)C2)C3)cn1)c1ccco1,2.31µM*,31.5%,6.01µM*,21.8%,1µM*,-7.2%

# High-throughput results deposited in PubChem BioAssay by National Center for Advancing Translational Sciences (NCATS).
